Drawing on PubChem BioAssay (NCI), this text covers growth for ten compounds.

What all share (experiment): NCI-60 one-dose screen, 48 h (100 = growth as untreated, 0 = no growth, -100 = all killed)
One test concerns DU-145 prostate. Conditions: 10 µM unless noted.
The next test has as its system K-562 leukemia. As to conditions: 10 µM unless noted.
A further test deals with MALME-3M melanoma. Conditions: 10 µM unless noted.
The test system of a further test is MDA-MB-231 breast. Conditions: 10 µM unless noted.
The next test concerns RXF 393 renal. Conditions: 10 µM unless noted.
A further test has as its system SF-268 CNS. As to conditions: 10 µM unless noted.
The next test deals with SF-295 CNS. Conditions: 10 µM unless noted.
The subject of another test is SF-539 CNS. As to conditions: 10 µM unless noted.
In another test the test system is UACC-257 melanoma. As to conditions: 10 µM.
A further test has as its system M14 melanoma. Conditions: 10 µM unless noted.

Each structure is given as a SMILES string. This is part of a sample that, as a whole, favours compounds with a hit. Of some 83,000 tested, about 20% had one in any assay.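 Compound tested at a single concentration for 48 hours in 96-well plates; a percent growth value below 10 was scored as active.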 Values without a mark were called inactive. Activity calls are given as the source filed them.

In the case of `Clc1ccc(/C=C/c2nc(N3CCOCC3)c3nc(Cl)c(Cl)cc3n2)cc1`, the growth in the test on DU-145 prostate is 103%; in the test on K-562 leukemia it was 79.3%; with MALME-3M melanoma it was 113%; in the test on MDA-MB-231 breast, 110%; in the test with RXF 393 renal, 117%; in the test on SF-268 CNS it was 97.3%. For the same compound, the growth in the test with SF-295 CNS was 91.9%; in the test with SF-539 CNS, 98.6%; in the test on UACC-257 melanoma it was 106%; in the test on M14 melanoma, 96.4%.
For the compound `O=C(CN1CCN(c2cc3c(cc2F)c(=O)c(C(=O)O)cn3C2CC2)CC1)Nc1ccc(C(=O)/C=C/c2ccc(Cl)cc2)cc1`, the growth in the test with DU-145 prostate is 120%; with K-562 leukemia, 104%; in the test with MALME-3M melanoma, 100%; with MDA-MB-231 breast it was 115%; with RXF 393 renal it was 94.1%; in the test on SF-268 CNS it was 121%. In addition, the growth is 82.1% in the test on SF-295 CNS, 99.5% in the test on SF-539 CNS, 103% in the test on UACC-257 melanoma and 96.3% in the test on M14 melanoma.
For `CC[C@]1(O)C[C@@H]2CN(Cc3c([nH]c4ccccc34)[C@@](C(=O)OC)(c3cc4c(cc3OC)N(C)[C@H]3[C@@](O)(C(=O)OC)[C@H](OC(C)=O)[C@]5(CC)[C@@H]6C[C@@H]6CN6CC[C@]43[C@@H]65)C2)C1`, the growth was 7.39% (active) with DU-145 prostate; 11.8% in the test with K-562 leukemia; 38% with MALME-3M melanoma; 0.275% (active) in the test on MDA-MB-231 breast; 15.2% in the test with RXF 393 renal; 28.1% in the test with SF-268 CNS. For the same compound, the growth was -13.9% (active) in the test with SF-295 CNS, -0.324% (active) in the test on SF-539 CNS, 71.7% in the test on UACC-257 melanoma and -23.2% (active) with M14 melanoma.
For `COc1ccc(NC(=O)CSc2nc3ccccc3c(=O)n2Cc2cc(OC)c(OC)c(OC)c2)cc1`, the growth in the test on DU-145 prostate was 95.6%; with K-562 leukemia, 79.8%; in the test with MALME-3M melanoma, 88.2%; in the test with MDA-MB-231 breast it was 73.8%; in the test with RXF 393 renal it was 82.9%; in the test with SF-268 CNS it was 85.1%. The growth was 106% with SF-295 CNS, 79% in the test on SF-539 CNS, 94.3% in the test on UACC-257 melanoma and 99.4% in the test on M14 melanoma.
As to `C=CCn1c(C)nc2ccc(Nc3nc(Nc4ccc(F)cc4)nc4ccccc34)cc21`, the growth is 74.1% with DU-145 prostate; 21% with K-562 leukemia; 74.5% with MALME-3M melanoma; 73.8% in the test with MDA-MB-231 breast; 66.6% in the test with RXF 393 renal; 66% in the test on SF-268 CNS. In addition, the growth with SF-295 CNS was 31.4%; with SF-539 CNS, 73%; in the test on UACC-257 melanoma, 92.6%; with M14 melanoma it was 45.2%.
Consider `O=C(CCl)NCCNc1nccc(Nc2ccc(S(=O)(=O)Nc3ccccn3)cc2)n1`, for which the growth with DU-145 prostate was 14.4%; with K-562 leukemia, 17%; in the test on MALME-3M melanoma it was 10.2%; in the test on MDA-MB-231 breast it was 2.46% (active); in the test on RXF 393 renal, 36.9%; with SF-268 CNS, 9.86% (active). The growth is 36.2% in the test with SF-295 CNS, -15.2% (active) in the test with SF-539 CNS, 31.5% in the test on UACC-257 melanoma and 3.17% (active) in the test with M14 melanoma.
For `CC(C)(C)c1ccc(S(=O)(=O)Oc2ccc3c4c(c(=O)oc3c2)CCCCC4)cc1`, the growth was 77.4% with DU-145 prostate; 38.5% in the test with K-562 leukemia; 44% with MALME-3M melanoma; 80.2% in the test with MDA-MB-231 breast; 48.1% in the test with RXF 393 renal; 61.1% with SF-268 CNS. The growth in the test on SF-295 CNS is 2.71% (active); in the test with SF-539 CNS, 42.7%; in the test with UACC-257 melanoma, 48.9%; in the test with M14 melanoma it was 39.4%.
On to `CC(C)C[C@H](NC(=O)[C@H](Cc1ccccc1)n1ccc(N2CCCCC2)cc1=O)B(O)O`, for which the growth is 41.3% in the test on DU-145 prostate; 9.62% (active) in the test with K-562 leukemia; -23.8% (active) in the test on MALME-3M melanoma; -26.2% (active) with MDA-MB-231 breast; -54% (active) in the test on RXF 393 renal; -8.05% (active) with SF-268 CNS. Also, the growth with SF-295 CNS was 7.12% (active); in the test with SF-539 CNS it was -11.5% (active); in the test on UACC-257 melanoma, -16.9% (active); in the test on M14 melanoma, 12.5%.
As to `CC(C(=O)n1cc(-c2ccccc2)c(-c2ccccc2)c1)c1ccccc1` (stereo not given), the growth in the test with DU-145 prostate was 113%; in the test on K-562 leukemia it was 104%; in the test on MALME-3M melanoma it was 108%; in the test with MDA-MB-231 breast, 108%; in the test with RXF 393 renal, 112%; with SF-268 CNS it was 118%. Also, the growth was 91.9% in the test with SF-295 CNS, 104% in the test with SF-539 CNS, 95.3% in the test with UACC-257 melanoma and 108% in the test on M14 melanoma.
Consider `NCCSC(c1ccccc1)(c1ccccc1)c1ccccc1`, for which the growth in the test on DU-145 prostate is -1.74% (active); in the test on K-562 leukemia, 3.65% (active); in the test on MALME-3M melanoma, 27.5%; in the test on MDA-MB-231 breast, -24.2% (active); with RXF 393 renal it was -7.93% (active); in the test with SF-268 CNS, 27.4%. Moreover, the growth was -45.9% (active) with SF-295 CNS, -46.1% (active) in the test with SF-539 CNS, 47.7% with UACC-257 melanoma and -9.88% (active) with M14 melanoma.
